Test results from PubChem BioAssay (NCATS).
Inconclusive results are not listed. Where a call stands in place of a potency, no number is given. A number with no mark means an inactive call. Active and inactive are the calls of the source. Calls come from the whole dose curve; as a rule, active = well fitted curve in the direction sought with a large enough effect; inconclusive = small, poorly fitted or top-dose-only effect, or another doubt; inactive = no such curve, though single readings can be large; an effect the other way counts as inactive or inconclusive.

Tests used:
[1] = Quantitative highthroughput screen to assess conditional lethalithy of NOMO1 cells grown in RPMI1640 with untreated serum (RPMI+s) (AID 1963876); conditions: NOMO1 AML cells in RPMI+serum, CellTiter-Glo viability, 48 h; series mostly up to 45.8 µM; note: nearly all actives have a fitted effect of over 35% in size; note: potency is the fitted concentration of half-maximal effect
Summary of the method: (§1)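 Each medium arm—HPLM with 10% dialyzed FBS, or RPMI1640 with 5 mM glucose and 10% untreated or dialyzed FBS—was screened against an 11-point, 3-fold compound titration for 48 h at 37 °C, with CellTiter-Glo luminescence as endpoint.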

[2] = Quantitative highthroughput screen to assess conditional lethalithy of NOMO1 cells grown in RPMI1640 with dialyzed fetal bovine serum (RPMI+ds) (AID 1963877); conditions: NOMO1 in RPMI+dialyzed FBS viability, ATP luminescence, 48 h; series mostly up to 45.8 µM; note: nearly all actives have a fitted effect of over 30% in size; note: potency is the fitted concentration of half-maximal effect
Summary of the method: as §1

[3] = Quantitative highthroughput screen to assess conditional lethalithy of NOMO1 cells grown in Human Plasma-Like Medium with dialyzed fetal bovine serum (HPLM+ds) (AID 1963878); conditions: NOMO1 AML cells in HPLM+ds, CellTiter-Glo viability, 48 h; series mostly up to 45.8 µM; note: nearly all actives have a fitted effect of over 35% in size; note: potency is the fitted concentration of half-maximal effect
Summary of the method: as §1

[4] = Quantitative highthroughput screen to assess conditional lethalithy of P12 Ichikawa cells grown in Human Plasma-Like Medium with dialyzed fetal bovine serum (HPLM+ds) (AID 1963879); conditions: ATP luminescence, 48 h; Potency: viability; series mostly up to 45.8 µM; note: nearly all actives have a fitted effect of over 35% in size; note: potency is the fitted concentration of half-maximal effect
Summary of the method: as §1

[5] = Quantitative highthroughput screen to assess conditional lethalithy of P12 Ichikawa cells grown in RPMI1640 with dialyzed fetal bovine serum (RPMI+ds) (AID 1963880); conditions: ATP luminescence, 48 h; Potency: P12-Ichikawa viability; series mostly up to 45.8 µM; note: nearly all actives have a fitted effect of over 35% in size; note: potency is the fitted concentration of half-maximal effect
Summary of the method: as §1

[6] = Quantitative highthroughput screen to assess conditional lethalithy of P12 Ichikawa cells grown in RPMI1640 with untreated serum (RPMI+s) (AID 1963881); conditions: ATP luminescence, 48 h; Potency: viability; series mostly up to 45.8 µM; note: nearly all actives have a fitted effect of over 35% in size; note: potency is the fitted concentration of half-maximal effect
Summary of the method: as §1

[7] = Quantitative highthroughput screen to assess conditional lethalithy of SEM cells grown in Human Plasma-Like Medium with dialyzed fetal bovine serum (HPLM+ds) (AID 1963882); conditions: SEM B-ALL cells in HPLM+ds, CellTiter-Glo viability, 48 h; series mostly up to 45.8 µM; note: nearly all actives have a fitted effect of over 35% in size; note: potency is the fitted concentration of half-maximal effect
Summary of the method: as §1

[8] = Quantitative highthroughput screen to assess conditional lethalithy of SEM cells grown in RPMI1640 with unreated serum (RPMI+s) (AID 1963883); conditions: SEM B-ALL cells, CellTiter-Glo viability, 48 h; series mostly up to 45.8 µM; note: nearly all actives have a fitted effect of over 35% in size; note: potency is the fitted concentration of half-maximal effect
Summary of the method: as §1

[9] = Quantitative highthroughput screen to assess conditional lethalithy of SEM cells grown in RPMI1640 with dialyzed fetal bovine serum (RPMI+ds) (AID 1963884); conditions: SEM B-ALL cells, RPMI+dialyzed FBS, CellTiter-Glo viability, 48 h; series mostly up to 45.8 µM; note: nearly all actives have a fitted effect of over 35% in size; note: potency is the fitted concentration of half-maximal effect
Summary of the method: as §1

[10] = Cellular viability qHTS for adrenocortical cancer (ACC) cell line SW-13 (AID 1963989); conditions: SW-13 ACC cells viability, CellTiter-Glo, 48 h; activity (max response): active compounds read low;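 note: cells grown in serum-free medium with ITS supplement; nearly all actives have a fitted effect of over 65% in size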
Summary of the method: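 IC50 and maximal-response values come from four-parameter logistic fits of titration data. SW-13 cells in serum-free medium received compounds (up to 46 uM final) for 48 h before CellTiter-Glo luminescence.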

[11] = Cellular viability qHTS for adrenocortical cancer (ACC) cell line NCI-H295R (AID 1963990); conditions: CellTiter-Glo ATP luminescence, 48 h; series mostly up to 46.1 µM; note: nearly all actives have a fitted effect of over 60% in size
Summary of the method: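 Adrenocortical carcinoma cells, suspended at 300 000 cells/mL in serum-free DMEM plus ITS, rested overnight before pin transfer of compound. After two days' incubation, ATP-dependent luminescence was recorded and curve-fitted.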

SMILES	Potency [1]	Potency [2]	Potency [3]	Potency [4]	Potency [5]	Potency [6]	Potency [7]	Potency [8]	Potency [9]	activity (max response) [10] [%]	Potency [11]
O=C(CS(=O)Cc1ccco1)NCC=CCOc1cc(CN2CCCCC2)ccn1 (stereo not given)	inactive	inactive	inactive	inactive	inactive	inactive	inactive	inactive	inactive		
CC(NCc1ccc2c(c1)nc(NC(=O)c1ccc(-c3cn[nH]c3)s1)n2CC(C)(C)O)C(C)(C)C (stereo not given)	2.64 µM (active)	2.64 µM (active)	1.48 µM (active)	2.35 µM (active)	2.64 µM (active)	2.64 µM (active)	26.4 nM (active)	41.8 nM (active)	0.0187 µM (active)		
Clc1ccc(-c2nc3sccn3c2C=NOCc2ccc(Cl)c(Cl)c2)cc1	inactive	inactive	inactive	inactive	inactive	inactive	inactive	inactive	inactive		
COc1ccc2c3c1OC1C[C@@H](O)C=C[C@@]31CCN(C)C2 (stereo not given in full)	inactive	inactive	inactive	inactive	inactive	inactive	inactive	inactive	inactive		
C[C@@]12C(=O)OC(=O)[C@@]1(C)C1CCC2O1	8.33 µM (active)	7.43 µM (active)	6.62 µM (active)	8.33 µM (active)	9.35 µM (active)	9.35 µM (active)	8330 nM (active)	6620 nM (active)	5.26 µM (active)		
CC(C=CC1=C(C)CCCC1(C)C)=CC=CC(C)=CC(=O)Nc1ccc(O)cc1	30.3 µM (active)	17.1 µM (active)	15.2 µM (active)	6.05 µM (active)	2.7 µM (active)	6.05 µM (active)	3400 nM (active)	6050 nM (active)	3.03 µM (active)		
C[C@]12CCC3=C4CCC(=O)C=C4CC[C@@H]3[C@H]1CC[C@@]2(O)CC#N	inactive	inactive	inactive	inactive	inactive	inactive	inactive	inactive	inactive		
O=C1NC(=O)C(=Cc2ccc(-c3ccc(F)cc3)o2)S1	inactive	inactive	inactive	inactive	inactive	inactive	inactive	inactive	inactive		
NC(=O)c1ncn([C@@H]2O[C@H](CO)[C@@H](O)[C@@H]2O)c1O	inactive	inactive	inactive	inactive	inactive	inactive	inactive	inactive	inactive		
COc1ccc2c(c1)CC[C@H]1[C@@H]2CC[C@]2(C)[C@@H](NCCCCCCN3C(=O)C=CC3=O)CC[C@H]12	inactive	inactive	inactive	inactive	inactive	inactive	inactive	inactive	inactive		
CCC(CC)[C@H](NC(C)=O)[C@@H]1[C@H](O)[C@@H](C(=O)O)C[C@@H]1N=C(N)N	inactive	inactive	inactive	inactive	inactive	inactive	inactive	inactive	inactive		
CC(=O)OCC(=O)[C@@]1(O)CC[C@H]2[C@@H]3CCC4=CC(=O)CC[C@]4(C)[C@@H]3C(=O)C[C@@]21C	inactive	inactive	inactive	inactive	inactive	inactive	inactive	inactive	inactive		
O=C1Nc2ccc(I)cc2C1=Cc1cc(Br)c(O)c(Br)c1	inactive	inactive	inactive	inactive	inactive	inactive	inactive	16600 nM (active)	18.7 µM (active)		
O=C(O)[C@H](CC(=O)N1C[C@@H]2CCCC[C@H]2C1)Cc1ccccc1	inactive	inactive	inactive	inactive	inactive	inactive	inactive	inactive	inactive		
CN[C@@H]1[C@@H](O)[C@@H](O[C@@H]2[C@@H](O)[C@H](O[C@H]3O[C@H](CN)[C@@H](O)[C@H](O)[C@@H]3O)[C@@H](N)C[C@@H]2NC(=O)[C@@H](O)CN)OC[C@]1(C)O	inactive	inactive	inactive	inactive	inactive	inactive	inactive	inactive	inactive		
CC(C)(O)Cn1c(NC(=O)c2ccc(-c3cn[nH]c3)s2)nc2cc(CN3CCOCC3)ccc21	4.18 µM (active)	4.18 µM (active)	2.96 µM (active)	2.35 µM (active)	2.35 µM (active)	2.96 µM (active)	105 nM (active)	66.2 nM (active)	0.0935 µM (active)		
O=C(C=CC#Cc1cccc(NS(=O)(=O)c2ccccc2)c1)NO	3.72 µM (active)	3.32 µM (active)	3.32 µM (active)	2.35 µM (active)	2.09 µM (active)	2.09 µM (active)	2640 nM (active)	2960 nM (active)	2.35 µM (active)		
COc1cccc2c1C(=O)c1c(O)c3c(c(O)c1C2=O)C[C@@](O)(C(=O)CO)C[C@H]3O[C@H]1C[C@H](N)[C@H](O)[C@H](C)O1	2.96 µM (active)	2.96 µM (active)	2.35 µM (active)	1.66 µM (active)	2.09 µM (active)	1.32 µM (active)	469 nM (active)	418 nM (active)	0.372 µM (active)		

SMILES	Potency [1]	Potency [2]	Potency [3]	Potency [4]	Potency [5]	Potency [6]	Potency [7]	Potency [8]	Potency [9]	activity (max response) [10] [%]	Potency [11]
O=C(O)C(=O)Nc1cccc(C2=NN=N[N]2)c1	inactive	inactive	inactive	inactive	inactive	inactive	inactive	inactive	inactive		
CN1CC(=O)N2C(Cc3c([nH]c4ccccc34)[C@H]2c2ccc3c(c2)OCO3)C1=O (stereo not given in full)	inactive	inactive	inactive	inactive	inactive	inactive	inactive	inactive	inactive		
Cc1cc(CS(=O)(=O)c2ccccc2)cc(OCc2ccc(CN3CCC[C@H]3CO)cc2)c1	1.05 µM (active)	1.32 µM (active)	0.662 µM (active)	0.743 µM (active)	1.18 µM (active)	1.05 µM (active)	590 nM (active)	332 nM (active)	0.526 µM (active)		
C[C@H](CCC(=O)O)[C@H]1CC[C@H]2[C@@H]3[C@H](O)C[C@@H]4C[C@H](O)CC[C@]4(C)[C@@H]3CC[C@]12C	inactive	inactive	inactive	inactive	inactive	inactive	inactive	inactive	inactive		
CCOc1ccc(Cc2cc([C@@H]3O[C@H](CO)[C@@H](O)[C@H](O)[C@@H]3O)ccc2Cl)cc1	inactive	inactive	inactive	inactive	inactive	inactive	inactive	inactive	inactive		
O=C(O)C=Cc1ccc(Cn2ccnc2)cc1	inactive	inactive	inactive	inactive	inactive	inactive	inactive	inactive	inactive		
C=CC[N+]1([C@H]2C[C@H]3[C@@H]4CC[C@H]5C[C@H](O)[C@@H](N6CCOCC6)C[C@]5(C)[C@@H]4CC[C@]3(C)[C@H]2OC(C)=O)CCCC1	inactive	inactive	inactive	inactive	inactive	inactive	inactive	inactive	inactive		
CC(C=CC=C(C)C=CC1=C(C)CCCC1(C)C)=CC=CC=C(C)C=CC=C(C)C=CC1=C(C)CCCC1(C)C	inactive	inactive	inactive	inactive	inactive	inactive	inactive	inactive	inactive		
OCCn1cc(-c2ccc3c(c2)CCC3=NO)c(-c2ccncc2)n1	inactive	inactive	inactive	inactive	inactive	inactive	inactive	inactive	inactive		
COc1cc(N2CCC(C(N)=O)CC2)ccc1Nc1nc(N)c(Cl)c(Nc2ccccc2S(=O)(=O)C(C)C)n1	20.9 µM (active)	16.6 µM (active)	16.6 µM (active)	23.5 µM (active)	18.7 µM (active)	18.7 µM (active)	8330 nM (active)	4180 nM (active)	9.35 µM (active)		
CO[C@H]1C=CC=C(C)C(=O)NC2=CC(=O)C(NCCN(C)C)=C(C[C@@H](C)C[C@H](OC)[C@@H](O)[C@@H](C)C=C(C)[C@@H]1OC(N)=O)C2=O	0.743 µM (active)	0.662 µM (active)	0.662 µM (active)	4.69 µM (active)	0.935 µM (active)	0.743 µM (active)	166 nM (active)	148 nM (active)	0.118 µM (active)		
COc1ccc(-c2cc(=O)c3c(O)cc(O[C@@H]4O[C@H](CO[C@@H]5O[C@@H](C)[C@H](O)[C@@H](O)[C@@H]5O)[C@@H](O)[C@H](O)[C@@H]4O)cc3o2)cc1O	inactive	inactive	inactive	inactive	inactive	inactive	inactive	inactive	inactive		
CC(C)(O)CC[C@@H](O)[C@](C)(O)[C@H]1CC[C@@]2(O)C3=CC(=O)[C@@H]4C[C@@H](O)[C@@H](O)C[C@]4(C)[C@@H]3CC[C@]12C	inactive	inactive	inactive	inactive	inactive	inactive	inactive	inactive	inactive		
C[C@]12CC[C@H](O)CC1=CC[C@@H]1[C@H]2CC[C@]2(C)C(c3cccnc3)=CC[C@H]12	inactive	inactive	inactive	inactive	inactive	inactive	inactive	inactive	inactive		
CN1[C@H]2CC[C@H]1CC(OC(=O)c1c[nH]c3ccccc13)C2 (stereo not given in full)	inactive	inactive	inactive	inactive	inactive	inactive	inactive	inactive	inactive		
C[C@H](NC(=O)C(C#N)=Cc1cccc(Br)n1)c1ccccc1	2.64 µM (active)	3.32 µM (active)	1.87 µM (active)	1.48 µM (active)	2.35 µM (active)	2.35 µM (active)	1320 nM (active)	935 nM (active)	1.32 µM (active)		
COc1cc(C)c(C=CC(C)=CC=CC(C)=CC(=O)O)c(C)c1C	inactive	inactive	inactive	inactive	inactive	inactive	inactive		inactive		
CCN(CC)CCn1c(=O)c(Cc2ccc(OC)cc2)nc2ccccc21	inactive	inactive	inactive	inactive	inactive	inactive	inactive	inactive	inactive	-3.48	inactive
